Sampled rows, rich in hits. Any-hit rate of the full collection: about 6.1%.
D1 antagonist – antagonists of human D1 dopamine receptor; P21728; HEK293 TREx D1 cells, calcium flux, dopamine EC80; hits give low values; activity change, negative = inhibition, % at 10 µM; 3.2% of 360,000 active; in the data active = activity change below about -30%; note: % is set by controls: 0 for no effect and ±100 for the full control effect
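Calcium flux readout: force-coupled, inducible Hek293 Trex D1 line, cells induced overnight at 30 C with tetracycline, dye-loaded 30–90 min at RT. Antagonism scored against EC80 dopamine challenge given 180 s after compound.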
D3 ag – agonists of human D3 dopamine receptor | P35462 | D3R DiscoveRx beta-arrestin cells, luminescence, 90 min | 0.58% of 410,000 active | max activation, %; in the data active = max activation above about 30%; note: 0% is about no effect
Target sequence (P35462 whole entry, looked up): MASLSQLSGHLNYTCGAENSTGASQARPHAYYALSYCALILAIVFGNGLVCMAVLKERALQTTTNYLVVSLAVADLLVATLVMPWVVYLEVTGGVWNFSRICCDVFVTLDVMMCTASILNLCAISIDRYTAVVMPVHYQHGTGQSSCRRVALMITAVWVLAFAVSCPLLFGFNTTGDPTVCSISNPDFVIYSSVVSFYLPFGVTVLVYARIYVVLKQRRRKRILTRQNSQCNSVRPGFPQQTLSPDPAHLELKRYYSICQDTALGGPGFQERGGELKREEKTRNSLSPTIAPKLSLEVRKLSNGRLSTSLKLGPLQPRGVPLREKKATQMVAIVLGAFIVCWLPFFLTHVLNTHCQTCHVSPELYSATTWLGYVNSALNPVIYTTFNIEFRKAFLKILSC
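Cells at 1500/well, incubated overnight, then treated with pinned compounds (dopamine as control) for 90 min at 37 degrees C. DiscoveRx reagent added for 30 - 60 minutes at room temperature; luminescence read.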
D1 ag – agonists of human D1 dopamine receptor; P21728; HEK293 T-REx D1 cells, calcium flux, agonist mode; activation, % at 2 µM; 1% of 360,000 active; in the data active = activation above about 30%; note: 0% is about no effect
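Agonism was scored from calcium flux recorded over 180 s (1 read/s) after pintool compound addition, following a 10-cycle baseline. Cells were inducible force-coupled HEK293 TREx D1, plated overnight at 30 C and loaded with no-wash calcium dye.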
D3 antag – D3 dopamine receptor (human) antagonism | 2.5% of 360,000 active | max response, negative = inhibition, % | D3R cells, DiscoveRx beta-arrestin luminescence, antagonist mode; hits give low values; in the data active = max response below about -50%; inconclusive = no clear call, values can overlap the other calls; note: % is set by controls: 0 for no effect and ±100 for the full control effect
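Cells plated overnight at 1500 cells/well, then exposed to library compounds with dopamine controls for 90 minutes at 37 degrees C. DiscoveRx reagent added for 30–60 minutes at room temperature; luminescence read, quantitative HTS format.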
D1 PAM – enhances dopamine response at the human D1 receptor; P21728; HEK293 TREx D1 cells, calcium flux, dopamine EC20 potentiation; potentiation, % at 10 µM; 0.036% of 360,000 active; AID 504651; in the data active = potentiation above about 30%; note: 0% is about no effect
An asterisk follows results filed as active; ? = inconclusive; . = not tested or not shown; ! = repeats disagree.

SMILES | D1 antagonist | D3 ag | D1 ag | D3 antag | D1 PAM
Cc1ccc(NCc2cccn2-c2nnc(N3CCC(C(=O)NCc4ccccc4C)CC3)s2)cc1 | -13 | -10 | 0 | . | -1
Cc1ccc(CN2CCN(Cc3ccc4c(c3)OCCO4)CC2CCO)cc1 (stereo not given) | -4 | -20 | 7 | -55* | -1
CCN(c1ccccc1)S(=O)(=O)c1cc(C(=O)Nc2ccc(Br)cc2)ccc1F | -37*! | -1 | 7 | ? | -3
COc1ccc(OC)c(-c2cc(C(=O)NCc3cccs3)no2)c1 | -15 | -27 | 3 | -96* | -6
COc1cccc(NC(=O)CSc2nnc3ccc(-c4ccncc4)nn23)c1 | -8 | -14 | 4 | 0 | -7
O=C(CN1C(=O)NC2(CCc3ccccc32)C1=O)c1ccc(F)c(F)c1 (stereo not given) | -1 | -5 | 0 | 7 | -5
Cn1c(N2CCOCC2)c(/C=N/OC(=O)c2ccc(F)cc2)c2ccccc21 | 5 | 17 | -1 | 4 | -5
CCOC(=O)N1CCC(NC(=O)c2ccc3c(c2)N(Cc2ccccc2)C(=O)c2ccccc2S3=O)CC1 (stereo not given) | 6 | 47* | 4 | . | -3
CCCc1ccc(C(=O)/C=C/N(C)C)cc1 | 5 | 13 | 1 | 8 | -2
Cc1ccc(-c2nc3ccc(C)cn3c2Cc2ccccc2C(F)(F)F)cc1 | . | -16 | . | -13 | .
COc1ccc(NS(=O)(=O)c2ccc(NC(=O)c3ccccn3)cc2)cc1 | -39* | 4 | 11 | -14 | -9
CCOc1ccc(Cn2c(=O)oc3ccc(C)cc32)cc1OC | -22 | 5 | 6 | 34 | -6
CC(NC(=O)CN1CCN(c2ncccn2)CC1)c1ccc(F)cc1 (stereo not given) | 3 | -8 | 3 | 0 | -4
COC(=O)c1ccc(OC)c(Cn2c(=O)n(-c3cccc(Cl)c3)c(=O)c3c4c(sc32)CN(C(C)=O)CC4)c1 | -40* | 4 | 12 | . | 0
COc1ccccc1N1CCN(C(=O)c2c(C)oc3ncn(C)c(=O)c23)CC1 | -35* | -1 | 1 | . | -6
COc1ccc(S(=O)(=O)N(C)CC(=O)N2CCOCC2)cc1 | -12 | 1 | 0 | 7 | -3
O=[N+]([O-])c1ccc(N/N=C/c2cn(Cc3ccc(F)cc3)c3ccccc23)nc1 | -2 | -2 | 13 | -54* | -5
O=C(Cc1ccccc1)Nc1ccc(C(=O)Nc2ccc(O)cc2)cc1 | -12 | 0 | 33* | 14 | 0
Cc1ccc(C(=O)NCCSc2c(C)[nH]c3ccccc23)cc1[N+](=O)[O-] | -70* | 1 | 0 | -3 | -11
O=C(c1ccc(S(=O)(=O)c2ccc(Cl)cc2)cc1)N1CCOCC1 | -10 | 4 | 3 | 4 | -4
Cc1ccc(N(CC(=O)N2CCN(c3ccc(Cl)cc3)CC2)S(=O)(=O)c2c(C)noc2C)cc1 | -11 | -3 | 1 | . | 2
CC(=O)c1cccc(NC(=O)NC2CC(=O)N(c3ccc4c(c3)OCCO4)C2)c1 (stereo not given) | 5 | 5 | 4 | -2 | -3
Cc1ccc(CNC(=O)CSc2n[nH]c(-c3ccc(F)cc3)n2)cc1 | 0 | 1 | 0 | . | 3
O=C(CN1C(=O)/C(=C/c2ccccc2F)Sc2ccccc21)N1CCN(c2ccccn2)CC1 | 5 | 1 | 1 | 3 | 1
Cc1nc2nc[nH]n2c(=O)c1CCC(=O)Nc1ccc(F)cc1 | -5 | -3 | 0 | . | -3
SMILES | D1 antagonist | D3 ag | D1 ag | D3 antag | D1 PAM
CCCCn1nnnc1C(c1ccccc1)N1CCN(C(=O)c2ccco2)CC1 (stereo not given) | . | 1 | . | 4 | .
O=C(NCCN1CCN(c2cccc(Cl)c2)CC1)Nc1ccccc1C(F)(F)F | -43* | -18 | 19 | . | -4
Cc1cccc(C)c1NC(=O)c1cc(S(=O)(=O)N2CCc3ccccc32)cn1C | -47* | -8 | 10 | ? | -16
Cc1ccc(S(=O)(=O)c2cc3c(=O)n4ccccc4nc3n(Cc3ccco3)c2=N)cc1 | -32* | 0 | 9 | -17 | 0
CCCCNc1c(-c2ccccn2)nc2nc(C)cc(C)n12 | . | 2 | . | 26 | .
CCn1cc(CN2CCC(C(=O)Nc3cccc(-c4cccc(F)c4)c3)CC2)cn1 | -38* | -21 | 18 | -24 | -10
C[C@@H](NC(=O)C1(c2ccccc2)CCN(C(=O)OC(C)(C)C)CC1)C(=O)N[C@@H](C(=O)O)c1ccccc1 | -52* | -14 | 1 | ? | -3
CN(C(=O)c1ccc(OC2CCN(S(=O)(=O)N(C)C)CC2)cc1)C1CCCCC1 | -1 | 0 | 4 | 2 | -7
CCN1CCN(c2ccc(NC(=O)c3ccc(C#N)cc3F)cc2Cl)CC1 | -43* | -5 | 11 | 9 | -11
COC(=O)c1ccccc1NC(=O)CCCn1nc(C)c2sc3ccccc3c2c1=O | 7 | 4 | 0 | . | -3
CCOc1cc(C=O)ccc1OCCSc1ccc(Cl)cc1 | -37* | 12 | 4 | 1 | -1
CC(NCC(O)COCCC12CC3CC(CC(C3)C1)C2)c1ccccc1 (stereo not given) | 56 | 0 | 169* | 4 | 12
Cc1cccc(CNC(=O)c2cnc3sc(N4CCCCCC4)nn3c2=O)c1 | 0 | 4 | 1 | . | -4
COc1ccc(Cl)cc1S(=O)(=O)NC(C)C(=O)NCCN1CCOCC1 (stereo not given) | . | -1 | . | 9 | .
Cc1cc2c(s1)c1cnn(Cc3ccc(F)c(Cl)c3)c(=O)c1n2C | -11 | . | 0 | . | -4
COc1ccc(/C(C)=N/Nc2nc(C)c(C(C)=O)s2)cc1 | -33* | 1 | 4 | 2 | 2
C=CCN(CC=C)C(=O)c1ccc(OC2CCN(C(C)=O)CC2)c(OC)c1 | -42* | -2 | 4 | 11 | 3
Cc1cc(C)c2nc(NNC(=O)c3cc(-c4cccs4)nc4ccccc34)sc2c1 | -2 | 16 | -2 | 89 | -4
CC(C)C[C@H]1CNC(=S)N1C[C@H]1CCCN1C[C@H](Cc1ccc(O)cc1)N1C[C@H](CC(C)C)N(CC2CCCCCC2)C1=S | . | -9 | . | -65* | .
CC(=O)N(c1ccc(Cl)cc1)c1c[nH]c2ccccc12 | -18 | -25 | 5 | -67* | 13
Cc1cc(C)cc(OCC(=O)OCC(=O)c2cc(C)n(C3CC3)c2C)c1 | -30* | 12 | 5 | -5 | -7
Cc1ccc(-n2cc(-c3ccccc3)c3c(N4CCCCC4)ncnc32)cc1 | 36 | 5 | 2 | . | 0
Cc1ccc(CC(=O)Nc2cccc([N+](=O)[O-])c2)cc1 | -20 | 0 | 8 | -5 | -2
CCCCOc1ccc(C(=O)NCCN2CCC(n3c(=O)[nH]c4ccccc43)CC2)cc1 | . | -11 | . | -60* | .
Cc1ccc(C(=O)NCCN2C3=NC[C@H](C)N3C[C@H]2Cc2ccc(O)cc2)cc1Br | -1 | -62 | -3 | -58* | -4
CN1c2ccsc2C(O)=C(C(=S)Nc2ccc(F)c(Cl)c2)S1(=O)=O | -20 | 0 | 3 | -93* | 3
O=C(Nc1ccc(F)cc1)Nc1cc(OCC(F)(F)F)cc(OCC(F)(F)F)c1 | 4 | 6 | 10 | 10 | -14
CN1CCN(CCNC(=O)Nc2ccccc2C(F)(F)F)CC1 | 12 | 3 | 1 | 8 | -6
